In PubChem BioAssay (NCATS):
Inconclusive results are not listed. The source made the active and inactive calls. Calls follow the shape of the dose curve; as a rule, active = well fitted curve in the direction sought with a large enough effect; inconclusive = small, poorly fitted or top-dose-only effect, or another doubt; inactive = no such curve, though single readings can be large; an effect the other way counts as inactive or inconclusive.

Tests used:
[1] = tested on: HEK293; experiment: Cytotoxic Profiling of Annotated Libraries Using Quantitative High-Throughput Screening (AID 1296008); settings: Five cell lines viability, CellTiter-Glo ATP luminescence, 48-72 h; max response: hits give low values; also: nearly all actives have a fitted effect of over 60% in size
Method in brief: (§1)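 Cells exposed to compounds for 48 or 72 hr at 37 degrees Celsius. Viability read as ATP-coupled luminescence with CellTiter-Glo after 10 min at room temperature.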

[2] = tested on: HaCat; experiment: as above; settings: Five cell lines viability, CellTiter-Glo ATP luminescence, 48-72 h; max response: hits give low values
Method in brief: as §1

[3] = tested on: KB-3-1; experiment: as above; settings: Five cell lines viability, CellTiter-Glo ATP luminescence, 48-72 h; max response: hits give low values
Method in brief: as §1

[4] = tested on: NIH3T3; experiment: as above; settings: Five cell lines viability, CellTiter-Glo ATP luminescence, 48-72 h; max response: hits give low values
Method in brief: as §1

[5] = tested on: C33A; experiment: Primary qHTS to identify gynecologic anti-cancer compounds using libraries of approved drugs and bioactive compounds (AID 1345084); settings: Gynecologic cancer cell panel viability, ATPlite luminescence, 48 h; series mostly up to 57.5 µM; also: nearly all actives have a fitted effect of over 55% in size
Method in brief: (§2)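 Cells, 1,000 per well, plated 16 h, then exposed 48 h at 37 C to compounds. Viability by ATPlite luminescence after 15 min at room temperature.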

[6] = tested on: CASKI; experiment: as above; settings: Gynecologic cancer cell panel viability, ATPlite luminescence, 48 h; series mostly up to 57.5 µM
Method in brief: as §2

[7] = tested on: Es-2; experiment: as above; settings: Gynecologic cancer cell panel viability, ATPlite luminescence, 48 h; series mostly up to 57.5 µM
Method in brief: as §2

[8] = tested on: HeLa; experiment: as above; settings: Gynecologic cancer cell panel viability, ATPlite luminescence, 48 h; series mostly up to 57.5 µM
Method in brief: as §2

[9] = tested on: Hek293T; experiment: as above; settings: Gynecologic cancer cell panel viability, ATPlite luminescence, 48 h, control line for the selectivity index; series mostly up to 57.5 µM
Method in brief: as §2

[10] = tested on: JEG-3; experiment: as above; settings: Gynecologic cancer cell panel viability, ATPlite luminescence, 48 h; series mostly up to 57.5 µM
Method in brief: as §2
% is scaled to controls: 0 for no effect and ±100 for the full control effect; potency is read from the fitted curve at half-maximal effect.

O=C(NCC(O)CO)c1ccncc1Nc1ccc(I)cc1F (stereo not given)
inactive: max response [1] -15.9% | outcome [3] | Potency [5] | Potency [6] | Potency [8] | Potency [9] | Potency [10]
active: Potency [2] 18.4 µM | Potency [4] 7.31 µM | Potency [7] 2 µM

CC1=CCC(C(C)(C)O[C@@H]2O[C@H](CO[C@@H]3O[C@@H](C)[C@H](O)[C@@H](O)[C@H]3O)[C@@H](O)[C@H](O)[C@H]2O)CC1 (stereo not given in full)
inactive: max response [1] 2.02% | max response [2] 1.99% | outcome [3] | max response [4] 2.56% | Potency [5] | Potency [6] | Potency [7] | Potency [8] | Potency [9] | Potency [10]

COc1ccc(C(=O)n2c(C)c(Cc3cccc(O[C@@H](C)C(=O)O)c3)c3cc(OC(F)(F)F)ccc32)cc1
inactive: max response [1] -1.86% | max response [2] -6.22% | max response [3] 0.537% | max response [4] 2.93% | Potency [5] | Potency [6] | Potency [7] | Potency [8] | Potency [9] | Potency [10]

CC1OC(OC2C(CO)OC(OCC3OC(OC(=O)C45CCC(C)(C)CC4C4=CCC6C7(C)CCC(OC8OC(CO)C(O)C(OC9OC(CO)C(O)C(O)C9O)C8O)C(C)(C)C7CCC6(C)C4(C)CC5)C(O)C(O)C3O)C(O)C2O)C(O)C(O)C1OC1OC(CO)C(O)C(O)C1O (stereo not given)
inactive: max response [1] -0.594% | max response [2] -8.62% | max response [3] -0.0406% | max response [4] -0.84% | activity change, negative = cytotoxicity [5] -0.229% [at 6.55 µM] | activity change, negative = cytotoxicity [6] 8.74% [at 6.55 µM] | activity change, negative = cytotoxicity [7] 5.26% [at 6.55 µM] | activity change, negative = cytotoxicity [8] 3.66% [at 6.55 µM] | activity change, negative = cytotoxicity [9] 13.1% [at 6.55 µM] | activity change, negative = cytotoxicity [10] 7.02% [at 6.55 µM]

CC1CC(C(O)C(C)(C)O)OC2CC3(C)C4(C)CCC5C(C)(C)C(=O)CCC5(C)C4CCC3(O)C12O (stereo not given)
inactive: max response [1] -2.59% | max response [2] 3.58% | outcome [3] | max response [4] 2.04% | Potency [5] | Potency [6] | Potency [7] | Potency [8] | Potency [9] | Potency [10]

CC12CCC(=O)C=C1C(O)CC1C2C(O)CC2(C)C1CC[C@]2(O)C(=O)CO (stereo not given in full)
inactive: max response [1] -5.89% | max response [2] 0.87% | outcome [3] | max response [4] 0.282% | activity change, negative = cytotoxicity [5] 4.59% [at 11.6 µM] | activity change, negative = cytotoxicity [6] -0.604% [at 11.6 µM] | activity change, negative = cytotoxicity [7] 1.39% [at 11.6 µM] | activity change, negative = cytotoxicity [8] 6.62% [at 11.6 µM] | activity change, negative = cytotoxicity [9] 5.48% [at 11.6 µM] | activity change, negative = cytotoxicity [10] 6.5% [at 11.6 µM]
